Experimental data from PubChem BioAssay (Tox21).
Inconclusive results are not listed. Where a call stands in place of a potency, no number is given. More than one record can exist for a structure, and the calls need not agree. Active and inactive are the calls of the source. The call rests on the fitted dose curve; in most records, active means well fitted activation curve with a large enough effect in the repeat runs; inconclusive means weak or mixed curves; inactive means flat fitted curve, though single readings scatter.

Test: A CellTox Green Cytotoxicity Assay to monitor cytotoxicity in HEK293 cells - 32 hour (AID 1224881); further: nearly all actives have a fitted effect of over 40% in size
Details: CellTox Green fluorescence; series mostly up to 76.8 µM
In short: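 Cytotoxicity was tracked continuously in HEK293 cells by a DNA-binding dye excluded from viable cells. Compounds were transferred in DMSO 5 h after seeding; fluorescence was recorded at intervals up to 40 h.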
Potency means the concentration at half of the fitted maximal effect.

| SMILES | Potency |
| --- | --- |
| Cn1cc(C(=O)[C@@H]2CCc3nc[nH]c3C2)c2ccccc21 | inactive |
| Cc1cc(C2CCCCC2)n(O)c(=O)c1 | inactive |
| Cc1[nH]nc2c1N=C(c1ccccc1Cl)c1cc([N+](=O)[O-])ccc1N2 | inactive |
| CC1=C(C(=O)OC(C)C)C(c2cccc([N+](=O)[O-])c2)C(C(=O)OC2CN(C(c3ccccc3)c3ccccc3)C2)=C(N)N1 (configuration not stated) | inactive |
| CCCCc1oc2ccc(NS(C)(=O)=O)cc2c1C(=O)c1ccc(OCCCN(CCCC)CCCC)cc1 | 21.3 µM (active) |
| OCCCCCCCCCCCCBr | inactive |
| Cc1ccc(-n2nc(C(C)(C)C)cc2NC(=O)Nc2ccc(OCCN3CCOCC3)c3ccccc23)cc1 | inactive |
| C/C(=C(/OCCOc1ccc(Cl)cc1)c1ccc(Cl)cc1Cl)n1ccnc1 | inactive |
| NNc1nc(-c2ccc(N)cc2)cs1 | inactive |
| Nc1nc2ccccc2n1Cc1ccc(F)cc1 | inactive |
| OCCN(CCO)c1nc(N2CCCCC2)c2nc(N(CCO)CCO)nc(N3CCCCC3)c2n1 | 19 µM (active) |
| CCCCCCCCn1sc(Cl)c(Cl)c1=O | 1.23 µM (active) |
| Clc1ccccc1C(c1ccccc1)(c1ccccc1)n1ccnc1 | 43.6 µM (active) and inactive |
| [Cl][Au]([Cl])[Cl] | 19.5 µM (active) |
| Oc1c(Cl)cc(Cl)c2cccnc12 | 5.35 µM (active) |
| O=C(NOCC1CC1)c1ccc(F)c(F)c1Nc1ccc(I)cc1Cl | inactive |
| O=C(N/N=C/c1ccccc1O)c1ccncc1 | inactive |
| ON=C1CCCC1 | inactive |

| SMILES | Potency |
| --- | --- |
| Nc1ccccc1O | inactive |
| [O-][n+]1ccccc1SSc1cccc[n+]1[O-] | 2.93 µM (active) |
| CCCCCCCCS(=O)C(C)Cc1ccc2c(c1)OCO2 (configuration not stated) | inactive |
| NNc1nc(-c2ccccc2)cs1 | inactive |
| CCCCC(CC)CN=C(N)NC(N)=NCCCCCCN=C(N)NC(N)=NCC(CC)CCCC (configuration not stated) | 9.52 µM (active) |
| CCCCCCCCCCCC[N+](C)(C)CCCCCCCCCCCC | 15.5 µM (active) |
| CC1=NC(C)OC1C (configuration not stated) | inactive |
| C/C=C(\C)C(=O)OCc1ccccc1 | inactive |
| COCCCC/C(=N\OCCN)c1ccc(C(F)(F)F)cc1 | inactive |
| CCCCCCCCNC(C)C(O)c1ccc(SC(C)C)cc1 (configuration not stated) | 16.9 µM (active) |
| [Cl][Bi]([Cl])([c]1ccccc1)([c]1ccccc1)[c]1ccccc1 | 24.4 µM (active) |
| OCCN1CCN(CC/C=C2/c3ccccc3Sc3ccc(C(F)(F)F)cc32)CC1 | 26.8 µM (active) |
| O=c1cccccc1O | inactive |
| CC(C)c1ccc2c(c1)CC[C@H]1[C@](C)(CN)CCC[C@]21C | 19.5 µM (active) |
| CCCCCOc1ccccc1/C(=C\SC)n1ccnc1 | inactive |
| CCCC1O[C@@H]2C[C@H]3[C@@H]4CCC5=CC(=O)C=C[C@]5(C)[C@H]4[C@@H](O)C[C@]3(C)[C@]2(C(=O)CO)O1 (some centres not stated) | inactive |
| O=C(Nc1cccc([N+](=O)[O-])c1)c1cc2ccccc2cc1O | inactive |
| Cc1cc(O)c2ccccc2c1O | 9.52 µM (active) |

Test: A CellTox Green Cytotoxicity Assay to monitor cytotoxicity in HepG2 cells - 0 hour (AID 1224882); further: nearly all actives have a fitted effect of over 35% in size
Details: CellTox Green fluorescence; series mostly up to 76.8 µM
In short: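 Real-time, homogeneous cytotoxicity readout: dead-cell DNA staining by CellTox Green in HepG2 monolayers, fluorescence measured at timed intervals up to 40 h of continuous compound exposure.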

| SMILES | Potency |
| --- | --- |
| Cn1cc(C(=O)[C@@H]2CCc3nc[nH]c3C2)c2ccccc21 | inactive |
| Cc1cc(C2CCCCC2)n(O)c(=O)c1 | inactive |
| Cc1[nH]nc2c1N=C(c1ccccc1Cl)c1cc([N+](=O)[O-])ccc1N2 | inactive |
| CC1=C(C(=O)OC(C)C)C(c2cccc([N+](=O)[O-])c2)C(C(=O)OC2CN(C(c3ccccc3)c3ccccc3)C2)=C(N)N1 (configuration not stated) | inactive |
| CCCCc1oc2ccc(NS(C)(=O)=O)cc2c1C(=O)c1ccc(OCCCN(CCCC)CCCC)cc1 | inactive |
| OCCCCCCCCCCCCBr | inactive |
| Cc1ccc(-n2nc(C(C)(C)C)cc2NC(=O)Nc2ccc(OCCN3CCOCC3)c3ccccc23)cc1 | inactive |
| C/C(=C(/OCCOc1ccc(Cl)cc1)c1ccc(Cl)cc1Cl)n1ccnc1 | inactive |
| NNc1nc(-c2ccc(N)cc2)cs1 | inactive |
| Nc1nc2ccccc2n1Cc1ccc(F)cc1 | inactive |
| OCCN(CCO)c1nc(N2CCCCC2)c2nc(N(CCO)CCO)nc(N3CCCCC3)c2n1 | 23.9 µM (active) |
| CCCCCCCCn1sc(Cl)c(Cl)c1=O | inactive |
| Clc1ccccc1C(c1ccccc1)(c1ccccc1)n1ccnc1 | inactive |
| [Cl][Au]([Cl])[Cl] | inactive |
| Oc1c(Cl)cc(Cl)c2cccnc12 | inactive |
| O=C(NOCC1CC1)c1ccc(F)c(F)c1Nc1ccc(I)cc1Cl | inactive |
| O=C(N/N=C/c1ccccc1O)c1ccncc1 | inactive |
| ON=C1CCCC1 | inactive |

| SMILES | Potency |
| --- | --- |
| Nc1ccccc1O | inactive |
| [O-][n+]1ccccc1SSc1cccc[n+]1[O-] | 11.7 µM (active) |
| CCCCCCCCS(=O)C(C)Cc1ccc2c(c1)OCO2 (configuration not stated) | inactive |
| NNc1nc(-c2ccccc2)cs1 | inactive |
| CCCCC(CC)CN=C(N)NC(N)=NCCCCCCN=C(N)NC(N)=NCC(CC)CCCC (configuration not stated) | inactive |
| CCCCCCCCCCCC[N+](C)(C)CCCCCCCCCCCC | inactive |
| CC1=NC(C)OC1C (configuration not stated) | inactive |
| C/C=C(\C)C(=O)OCc1ccccc1 | inactive |
| COCCCC/C(=N\OCCN)c1ccc(C(F)(F)F)cc1 | inactive |
| CCCCCCCCNC(C)C(O)c1ccc(SC(C)C)cc1 (configuration not stated) | inactive |
| [Cl][Bi]([Cl])([c]1ccccc1)([c]1ccccc1)[c]1ccccc1 | inactive |
| OCCN1CCN(CC/C=C2/c3ccccc3Sc3ccc(C(F)(F)F)cc32)CC1 | inactive |
| O=c1cccccc1O | inactive |
| CC(C)c1ccc2c(c1)CC[C@H]1[C@](C)(CN)CCC[C@]21C | inactive |
| CCCCCOc1ccccc1/C(=C\SC)n1ccnc1 | inactive |
| CCCC1O[C@@H]2C[C@H]3[C@@H]4CCC5=CC(=O)C=C[C@]5(C)[C@H]4[C@@H](O)C[C@]3(C)[C@]2(C(=O)CO)O1 (some centres not stated) | inactive |
| O=C(Nc1cccc([N+](=O)[O-])c1)c1cc2ccccc2cc1O | inactive |
| Cc1cc(O)c2ccccc2c1O | inactive |
